Hits are enriched below; roughly 0.86% of the tested compounds scored in any of these assays.
APE1 inh: blocks human APE1 abasic DNA cleavage | hit rate 0.35% among 350,000 | recombinant APE1, TAMRA/BHQ-2 abasic DNA cleavage fluorescence | Potency, µM (series often up to 65.8 µM), for inactives: at the highest dose activity change, negative = inhibition, usual class: inhibitors | AID 2517 | P27695;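 note: plate controls were vehicle for no effect and reference inhibitor for full effect; nearly all actives have a fitted effect of over 55% in size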
Target sequence (P27695 whole entry, looked up): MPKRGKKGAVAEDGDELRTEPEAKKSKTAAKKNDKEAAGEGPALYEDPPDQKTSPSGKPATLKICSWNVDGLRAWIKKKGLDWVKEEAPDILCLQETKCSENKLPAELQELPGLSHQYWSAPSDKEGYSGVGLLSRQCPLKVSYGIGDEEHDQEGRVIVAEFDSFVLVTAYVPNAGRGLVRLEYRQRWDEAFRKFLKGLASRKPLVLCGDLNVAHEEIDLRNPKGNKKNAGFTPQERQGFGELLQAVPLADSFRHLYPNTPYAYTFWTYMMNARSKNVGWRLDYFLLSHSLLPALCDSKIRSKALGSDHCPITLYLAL
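APE1 at 0.75 nM preincubated 15 min at room temperature with compound. Reaction then started with 50 nM double-stranded THF-abasic substrate labelled with TAMRA/BHQ-2, and 525/598 nm fluorescence read kinetically. Activity taken as third-minus-first read difference, normalized to DMSO and NSC13755 controls.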
BLM helicase inh: inhibitors of human Bloom syndrome helicase BLM | P54132 | recombinant BLM DNA unwinding, fluorescence dequenching | Potency, µM (highest dose often 56.1 µM), without a hit: top-dose activity change, negative = inhibition, most hits filed as inhibitors | hit rate 0.2% among 350,000 | AID 2528;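 note: plate controls were vehicle for no effect and no enzyme for full effect; nearly all actives have a fitted effect of over 35% in size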
PGK inhibitor: blocks T. brucei phosphoglycerate kinase; P07378; hit rate 0.043% among 380,000; PGK/GAPDH coupled, Kinase-Glo luminescence, 60 min; Potency, µM (series often up to 57.5 µM), for the others: at the top dose activity change, negative = inhibition, most hits filed as inhibitors; note: nearly all actives have a fitted effect of over 60% in size
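Recombinant glycosomal PGK reaction used 1,3-bisphosphoglycerate generated in-well by GAPDH (100nM final) in 100mM TEA pH 7.6, 5mM MgCl2, 0.01% Tween-20. After 60 minutes at room temperature, ATP was read by Kinase-Glo Plus luminescence end-point.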
FEN1 inh: human FEN1 inhibition | Potency, µM (highest dose often 114 µM), without a hit: top-dose activity change, negative = inhibition, usual class: inhibitors | hit rate 0.35% among 390,000 | Recombinant FEN1 flap cleavage, fluorescence, 15 min | P39748 | AID 588795; note: nearly all actives have a fitted effect of over 65% in size
Target sequence (P39748 whole entry, looked up): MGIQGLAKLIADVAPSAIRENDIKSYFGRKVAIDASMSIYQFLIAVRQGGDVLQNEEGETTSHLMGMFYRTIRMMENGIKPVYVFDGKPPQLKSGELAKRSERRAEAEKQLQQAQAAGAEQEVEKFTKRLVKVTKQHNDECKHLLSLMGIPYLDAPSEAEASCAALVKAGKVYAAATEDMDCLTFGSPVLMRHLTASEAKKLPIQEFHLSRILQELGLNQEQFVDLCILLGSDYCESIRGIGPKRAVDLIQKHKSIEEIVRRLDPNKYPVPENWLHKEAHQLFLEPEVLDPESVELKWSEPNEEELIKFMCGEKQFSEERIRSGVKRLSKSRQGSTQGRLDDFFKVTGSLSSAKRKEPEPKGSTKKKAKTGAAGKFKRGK
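With each library titrated from low to high concentration, compounds met 10 nM FEN1 for 15 min at room temperature before 50 nM substrate was added; readings at 0 and 15 min fed four-parameter Hill curve fits.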
RECQ1 inh: inhibitors of human RECQ1 DNA helicase. P46063. RECQ1 DNA unwinding, red fluorescence kinetic read. Potency, µM (highest dose often 57.3 µM), for the others: at the top dose activity, negative = inhibition, hits mostly inhibitors. hit rate 0.54% among 240,000;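 note: plate controls were vehicle for no effect and no enzyme for full effect; nearly all actives have a fitted effect of over 30% in size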
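RECQ1T1 50 nM; forked duplex (20 bp + 30-nt ss tails) 200 nM, ATP 2 mM final; pH 8.0, 2 mM MgCl2, 2.5 ug/ml poly(dI-dC); 15 min compound preincubation; discontinuous kinetic read over 2 h at RT.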
GLS inhibitor: inhibitors of human glutaminase (GLS) | AID 624170 | GLS enzymatic activity, qHTS titration | Potency, µM (doses to about 45.5 µM), without a hit: top-dose activity change, negative = inhibition, usual class: inhibitors | hit rate 0.21% among 410,000 | O94925
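Glutamate formation by hKGA was monitored fluorometrically using coupled glutamate oxidase, HRP and Amplex Red. Substrate was added as 1 mM L-glutamine solution; incubation was 30 min at RT after an initial read.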
* marks the source's active call; other numbers are inactive results; i = inactive; u = inconclusive; x = no result given; ! = a repeat was not active; [ ] = remark or other dose. Calls come from the whole dose curve; as a rule, active = well fitted curve in the direction sought with a large enough effect; inconclusive = small, poorly fitted or top-dose-only effect, or another doubt; inactive = no such curve, though single readings can be large; an effect the other way counts as inactive or inconclusive. Unless noted, % is set by controls: 0 for no effect and ±100 for the full control effect; potency is the fitted concentration of half-maximal effect.

SMILES	APE1 inh	BLM helicase inh	PGK inhibitor	FEN1 inh	RECQ1 inh	GLS inhibitor
Cc1ccc(/C=C(\C#N)C(=O)Nc2ccc(Br)cc2)o1	x	1%	x	-8%	x	6%
c1ccc(-c2cc(-c3ccccc3)c3c(n2)-c2ccccc2OC3)cc1	x	-4%	3%	-15%	x	23%
CCCn1c(CCl)nc2cc(S(=O)(=O)N3CCOCC3)ccc21	1%	x	3%	-1%	x	2%
COc1ccc(CNC(=O)COC(=O)c2cc(-c3ccco3)nc3ccccc23)cc1	20µM*	-23%	x	x	11µM*	x
Cc1ccc(CNc2ccc(N3CCNCC3)cc2)cc1	16%	x	x	x	x	x
CC(C)(C)n1ncc2c(=O)n(Cc3ccc(-c4ccccc4C#N)cc3)cnc21	12%	x	x	0%	x	x
COc1ccc(C(CCN2CCCCC2)c2c(OC)cc(OC)c3c(-c4ccccc4)cc(=O)oc23)cc1 (stereo unspecified)	-2%	2%	10%	-22%	7%	11%
CCN(CC)c1ccc(NC(=O)CCCOc2cccc(C)c2)cc1	4%	-12%	7%	-13%	-14%	-14%
C[C@@H](O[C@H]1OCCN(Cc2n[nH]c(=O)[nH]2)[C@@H]1c1ccc(F)cc1)c1cc(C(F)(F)F)cc(C(F)(F)F)c1	x	x	x	x	x	-1%
CC(=O)c1ccsc1-c1c(C)cc2oc(=O)cc(-c3ccccc3)c2c1C	9%	-9%[75.6 µM]	-5%	-20%	22µM*	-2%
NS(=O)(=O)c1cccc2c1c([N+](=O)[O-])cc1[nH]c(=O)c(=O)[nH]c12	1.6µM*	-5%	x	x	1.4µM*!	x
COc1ccc(C(=O)Cc2ccc(F)cc2)c(OC)c1	-9%	-1%	i	-12%	-7%	-1%
Cn1c(=O)c(C(=O)COC(=O)c2cc(C3CC3)nc3ccccc23)c(N)n(Cc2ccccc2)c1=O	-10%	-13%	-10%	u	-18%	12%
COc1cc(-c2nc3ccc(C)cn3c2Nc2ccc3c(c2)OCCO3)ccc1O	-1%	-20%	2%	-15%	-15%	13µM*
CC1Cc2ccccc2C[N+]1(C)CC(=O)c1cccc([N+](=O)[O-])c1 (stereo unspecified)	x	x	x	0%	x	x
COc1ccccc1NC(=O)Nc1ccnn1C1CCN(C(=O)c2cscn2)CC1	61%	1%	-4%	45µM*	x	-6%
O=S(=O)(c1ccccc1)N1N=C(c2cccs2)CC1c1ccc(F)cc1 (stereo unspecified)	-8%	-11%	-7%	-17%	-8%	3%
COC(=O)C[C@H]1c2ccccc2S(=O)(=O)N1c1ccc(N(C)C)cc1	x	x	x	-1%	x	x
O=c1[nH]n2c(=O)c3c([nH]c2c1N=Nc1cccc(Cl)c1)CCC3	1%	16µM*	-9%	u	5%	u
CC1(C)N=C(N)N=C(N)N1c1ccc(Cl)cc1	x	x	x	x	x	-13%
C=CCN1C(=O)/C(=C2/C(=O)N(CC(=O)O)c3ccccc32)S/C1=N/c1nccs1	13µM*	-9%	x	x	16µM*	x
COC(=O)c1ccccc1NC(=O)c1cnn2c1NC(=C1CC1)C=C2C(F)F	x	x	x	-25%	x	x
COc1cccc(N2CCN(C(=O)CCCn3c(=O)[nH]c4ccc(Br)cc4c3=O)CC2)c1	x	-1%	-7%	-17%	x	21%
c1cc2c3c(c1)CCC[N+]3(C1CCCCC1)CCC2	x	x	x	-1%	x	x
COc1cc2[nH]c(=S)nc(NC3CCCCCC3)c2cc1OC	-3%	-3%	i	45µM*	-5%	10%
SMILES	APE1 inh	BLM helicase inh	PGK inhibitor	FEN1 inh	RECQ1 inh	GLS inhibitor
O=C(Cc1ccc(Cl)cc1)NO	x	x	x	29%	x	x
CCOc1ccc(-c2nc3c(C#N)c[nH]n3c2NC2CCCCC2)cc1	x	-2%	-6%	-5%	x	13µM*
COc1cc(Cl)c(NS(=O)(=O)c2ccc(-c3cnc(C4CC4)o3)cc2)c(OC)c1	x	-7%	-5%	0%	x	-4%
CC(C)[C@H](NC(=O)[C@H](CCC(N)=O)NC(=O)CNC(=O)[C@@H]1CCCN1C(=O)[C@H](Cc1ccc(O)cc1)NC(=O)CN)C(=O)O	-6%	1%	x	x	-17%	x
CCOC(=O)C(C)N1C(=O)S/C(=C\c2ccc(-c3ccccc3C(=O)O)o2)C1=O (stereo unspecified)	6µM*	0%	x	32µM*	x	13µM*
C(=C\c1nc2ccccc2o1)/c1ccc2c(c1)OCO2	x	x	x	-1%	x	x
CC(C)(C)n1ncc2c(=O)n(Cc3ccc(C#N)cc3)cnc21	2%	x	x	-136%	x	x
Cc1cccn2c(=O)c3cc(C(=O)NC4CCCCC4)c(=N)n(Cc4ccccc4)c3nc12	9.5µM*	-27%	0%	-14%	x	-12%
CC(C)Oc1ccc(C(=O)NCC(c2ccc(N(C)C)cc2)N2CCCC2)cc1 (stereo unspecified)	x	1%	2%	15%	x	57%
CCNc1nc(NCC)n2c(SCC(=O)Nc3cccc(F)c3)nnc2n1	12µM*	x	-8%	5%	x	29%
Cc1ccc(Cn2cc(S(=O)(=O)c3cccc(Cl)c3)c(=O)c3cc(F)c(N4CCCCC4)cc32)cc1	x	-3%	-2%	-1%	x	4%
O=C(COC(=O)CCC(=O)c1ccc(F)cc1)NCc1ccc(Cl)cc1	10%	x	13%	-12%	x	0%
Cc1ccc(N=C2NC(=O)S/C2=C\c2ccco2)cc1	3%	22µM*	-13%	-22%	-8%	-5%
[O-][n+]1c2ccccc2[n+]([O-])c2cc(O)ccc21	19µM*	-30%	u	u	x	120%
COc1ccc(-c2cc(=O)oc3c(O)c(O)ccc23)cc1	13%	10µM*	u	-13%	x	4.5µM*
